For eleven molecules, growth results are on record in PubChem BioAssay (NCI).

Compounds without any hit were thinned out: in the full panel of roughly 83,000, 20% have a hit.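 Activity criterion: percent growth below 10, measured after cells in 96-well plates were exposed to a single compound concentration for 48 hours.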 Values without a mark were called inactive. Calls of active or inactive are those of the source.

Common to all, as to assay: NCI-60 one-dose screen, 48 h (100 = growth as untreated, 0 = no growth, -100 = all killed)
Conditions in all cases: 10 µM unless noted

Assay [1] relates to NCI-H23 lung.
Assay [2] relates to NCI-H226 lung.
In assay [3] the test system is NCI-H322M lung.
Assay [4] has as its system HOP-62 NSCLC.
In assay [5] the test system is NCI-H460 lung.
Assay [6] concerns HOP-92 NSCLC.
The subject of assay [7] is NCI-H522 lung.
In assay [8] the test system is A549/ATCC NSCLC.
For assay [9], the system named is 786-0 renal.
Assay [10] has as its system COLO 205 colon.

Regarding `CC1CCc2c(sc3nc(SCC(=O)N/N=C/c4cccc(O)c4O)n(-c4ccccc4)c(=O)c23)C1` (stereo not given), the growth in assay [1] is 88%; in assay [2], 87.4%; in assay [3], 96.8%; in assay [4], 71.2%; in assay [5], 88.4%; in [6] it was 45.4%. The growth was 83.1% in [7], 86.2% in assay [8], 99.7% in [9] and 110% in assay [10].
As to `C/C(=C(/C)C1CC1CCN(C(=O)c1ccc([N+](=O)[O-])cc1)S(=O)(=O)c1ccc(C)cc1)C1CCCCC1` (stereo not given), the growth in [1] was 87.2%; in assay [2], 90.8%; in assay [3], 100%; in assay [4], 109%; in assay [5], 98.6%; in assay [6] it was -49% (active). The growth in assay [7] is 83.8%; in [8], 97.8%; in assay [9] it was 96.2%; in assay [10], 112%.
Turning to `C[C@H]1[C@H](C)CC[C@]2(COC(=O)c3cccnc3)CC[C@]3(C)C(=CC[C@@H]4[C@@]5(C)CCCNC(C)(C)[C@@H]5CC[C@]43C)[C@H]12`, the growth is 70% in [1]; 78.1% in assay [2]; 88.3% in assay [3]; 99.8% in [4]; 65.1% in [5]; 67.5% in assay [6]. Also, the growth in assay [7] was 82.9%; in assay [8], 78.6%; in [9] it was 70.7%; in [10] it was 43.9%.
Consider `O=C(NNc1nc2cc(F)c(F)cc2n2cccc12)c1ncccn1`, for which the growth is 20.3% in assay [1]; 14% in assay [2]; 28.7% in assay [3]; 19.9% in assay [4]; 10.6% in assay [5]; 68.1% in assay [6]. The growth in [7] was 13.7%; in assay [8], 21.1%; in [9] it was 8.17% (active); in assay [10], 20.5%.
For `NS(=O)(=O)c1ccc(-n2cc(CC=O)nn2)cc1`, the growth in [1] is 105%; in [2], 99%; in assay [3], 111%; in [4], 105%; in [5], 105%; in assay [6], 94.8%. Also, the growth was 94.5% in assay [7], 103% in [8], 102% in assay [9] and 121% in assay [10].
For `CS(=O)(=O)c1nccc(-c2c(-c3ccc(F)c(OCCc4ccccc4)c3)nc3sccn23)n1`, the growth in assay [1] is 100%; in assay [2], 89.2%; in assay [3] it was -26.9% (active); in assay [4] it was 103%; in [5] it was 28.8%; in assay [6], 50.1%. Besides, the growth in [7] was -12.5% (active); in [8], 99%; in assay [9], 98.2%; in assay [10], 112%.
`O=C(Nc1cccc(-c2nc(-c3ccc(NC(=O)c4cccnc4)cc3Cl)no2)c1)Nc1ccc(NC(=O)C2CC2)c(C(F)(F)F)c1`: the growth in [1] was -68.6% (active); in assay [2] it was -55.9% (active); in assay [3], -30.7% (active); in [4], -47.8% (active); in [5], -77.7% (active); in assay [6], -68.1% (active). Also, the growth was -43.6% (active) in assay [7], 7.02% (active) in [8], -47.5% (active) in assay [9] and -55.3% (active) in assay [10].
As for `C#C[C@]1(O)CC[C@H]2[C@@H]3CC=C4c5sc(Nc6nc(C)cc(OC)n6)nc5CC[C@]4(C)[C@H]3CC[C@@]21C`, the growth in assay [1] is 71.9%; in assay [2], 71%; in assay [3] it was 92.9%; in [4] it was 40%; in [5], 21.9%; in assay [6], 43.9%. For the same molecule, the growth in assay [7] is 88.1%; in [8], 53.9%; in [9], -4.27% (active); in [10], 78.5%.
As to `O=C1Nc2cc(OC(F)(F)F)ccc2Oc2ccc(-c3ccnc(N4CC[C@H](O)C4)c3)cc21`, the growth in [1] was 27.6%; in assay [2], -8.84% (active); in assay [3], 55.1%; in assay [4] it was 25.3%; in [5] it was -47.1% (active); in assay [6] it was 45.7%. Also, the growth is -28% (active) in [7], 0.655% (active) in assay [8], 6.88% (active) in [9] and -42% (active) in [10].
As to `C=CCn1c(SCC(=O)Nc2cccc(C(=O)/C=C/c3ccc(Br)cc3)c2)nc2ccccc2c1=O`, the growth in [1] was 85.1%; in assay [2], 94.1%; in assay [3], 86.6%; in assay [4] it was 96.8%; in assay [5] it was 94.9%; in assay [6], 78.4%. Also, the growth in assay [7] is 75.3%; in assay [8] it was 86.4%; in assay [9], 97.7%; in [10], 111%.
Turning to `O=C(Nc1cccc(Cl)c1)Nc1nc2ccc([N+](=O)[O-])cc2s1`, the growth in assay [1] was -20.9% (active); in assay [2] it was -7.2% (active); in assay [3], 8.75% (active); in [4] it was -1.84% (active); in assay [5] it was 2.75% (active); in [6], -11.9% (active). Also, the growth in [7] is 2.99% (active); in assay [8] it was 10%; in assay [9] it was 8.65% (active); in assay [10], -54.2% (active).
